Data published in PubChem BioAssay.
Activity calls are given as the source filed them.

What was measured:
Albumin (Bos taurus) = Albumin (Bos taurus) (UniProt P02769); test: bovine serum albumin binders on microarray, profiling panel, artefact control for SMM control protein annotation, biochemical, small-molecule microarray, Alexa647 label, 635/667 nm fluorescence (AID 1118); conditions: BSA-A647 binding, fluorescence 635 nm, higher = more signal;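 also: score merges 667 nm emission intensity and signal-to-noise per printed compound spot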
[1] = small-molecule microarray binders of probe aXIP, primary screen, biochemical, NeuroSMM set, 635/667 nm fluorescence (AID 1119); conditions: higher = more signal, called active from +8 up or from −8 down;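 also: probe is the protein aXip251-270 applied at 1 µg/mL to compound-printed slides; binding of probe to printed compounds measured as 667 nm fluorescence plus signal to noise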
[2] = small-molecule binders of probe aNOTCH3, primary screen, biochemical, small-molecule microarray, 635/667 nm fluorescence (AID 1120); conditions: higher = more signal;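 also: probe is a biotin-tagged antibody raised against NOTCH3 rather than NOTCH3 protein; score merges spot fluorescence near 667 nm with spot signal to noise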
[3] = small-molecule binders of probe aNOTCH2, primary screen, biochemical, small-molecule microarray, 635/667 nm fluorescence (AID 1121); conditions: higher = more signal;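 also: score merges feature fluorescence read at 667 nm with its signal to noise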
[4] = biological target: Carbonic anhydrase 2 (Homo sapiens) (UniProt P00918); test: CAII small-molecule binders, profiling panel, biochemical, small-molecule microarray, Alexa647-labelled CAII (AID 1122); conditions: CAII-A647 binding fluorescence, higher = more signal
[5] = COS7 lysate on small-molecule microarray, probe aHis, 635 nm (AID 1123); conditions: COS7 cell lysate, fluorescence, higher = more signal;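 also: z-score combines 667nm fluorescence intensity with signal-to-noise per printed compound spot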
[6] = compound binding in COS7 lysate, probe aLAP1, primary screen, cell lysate, small-molecule microarray (AID 1124); conditions: probe aLAP1, fluorescence, higher = more signal;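 also: lysate comes from COS7 cells expressing LAP1 and is applied at 0.3 µg/mL; score merges spot fluorescence near 667 nm with signal-to-noise over triplicate slides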
Sam68 (KHDRBS1) = test: Sam68 small-molecule binders, primary screen, biochemical, small-molecule microarray, 635 nm fluorescence (AID 1125); conditions: small-molecule microarray binding, higher = more signal;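 also: score merges 667 nm channel intensity with signal to noise over triplicate slides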
[7] = tested on: Chordin-like protein 2 (CHRDL2); test: CHRDL2 small-molecule binders, primary screen, biochemical, small-molecule microarray, 635 nm fluorescence (AID 1126); conditions: small-molecule microarray binding, fluorescence 635 nm; higher = more signal;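 also: printed compound slides probed with Chrdl2 protein at 4 µg/mL for 1 h at 4 C; score merges 667 nm emission intensity with signal to noise over three replicate slides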
[8] = biological target: Concanavalin-A (Canavalia ensiformis) (UniProt P02866); test: ConA small-molecule binders, primary screen, artefact control for SMM control protein annotation, biochemical, small-molecule microarray, Alexa647 label, 635 nm (AID 1127); conditions: ConA-A647 binding fluorescence, higher = more signal;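 also: z combines 667 nm emission intensity with signal-to-noise across three replicate slides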
[9] = anti-His antibody binders, primary screen, artefact control for SMM control protein annotation, biochemical, small-molecule microarray, 635 nm fluorescence (AID 1128); conditions: anti-His Alexa647 antibody binding, higher = more signal;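 also: score merges feature fluorescence with signal-to-noise for each printed compound spot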
[10] = tested on: Human papillomavirus type 1a E7 protein (residues 1-88); test: HPV1a E7 small-molecule binders, primary screen, biochemical, small-molecule microarray, residues 1-88, 635 nm (AID 1129); conditions: small-molecule microarray binding, fluorescence 635 nm; higher = more signal
[11] = biological target: Focal adhesion kinase 1 (Homo sapiens) (UniProt Q05397); test: small-molecule microarray binders of FAK, primary screen, biochemical, 635/667 nm fluorescence, BSA, DTT (AID 1130); conditions: PTK2 binding, 635 nm fluorescence, higher = more signal;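 also: composite of spot emission at 667 nm and signal to noise over triplicate slides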
[12] = tested on: Fibrinogen (Alexa647-labelled); test: fibrinogen binders on compound microarrays, profiling panel, artefact control for SMM control-protein annotation, biochemical, small-molecule microarray, 635/667 nm fluorescence (AID 1131); conditions: fibrinogen-A647 binding fluorescence, higher = more signal;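 also: z-score merges 667 nm fluorescence with per-spot signal-to-noise over triplicate slides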
[13] = biological target: Follistatin (Homo sapiens) (UniProt P19883); test: follistatin binders on small-molecule microarrays, primary screen, biochemical, small-molecule microarray, 635/667 nm fluorescence (AID 1132); conditions: FST binding, 635 nm fluorescence, higher = more signal
[14] = biological target: Fibroblast growth factor 2 (Homo sapiens) (UniProt P09038); test: FGF2 binders on small-molecule microarrays, primary screen, biochemical, small-molecule microarray, 635/667 nm fluorescence (AID 1133); conditions: small-molecule microarray binding, FGF2, fluorescence 635/667; higher = more signal
[15] = mitochondrial membrane potential change in A549 cells, profiling panel, cell-based, JC-1 fluorescence, basal, 24 h, 100 nL (AID 1138); conditions: higher = more signal;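 also: A549 lung adenocarcinoma cells under basal conditions with no added stimulus; test concentration not given here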
Lefty1 = Lefty1 binders on small-molecule microarrays, primary screen, biochemical, small-molecule microarray, 635/667 nm fluorescence (AID 1139); conditions: small-molecule microarray binding, fluorescence 635/667; higher = more signal
[16] = tested on: wheat germ agglutinin (Triticum aestivum), Alexa647-labelled; test: wheat germ agglutinin binders on compound microarrays, profiling panel, artefact control for SMM control-protein annotation, biochemical, small-molecule microarray, 635/667 nm fluorescence (AID 1140); conditions: WGA-A647 binding, 635 nm fluorescence, higher = more signal;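 also: score merges 667 nm feature emission with signal to noise over triplicate slides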
[17] = biological target: Luciferin 4-monooxygenase (Photinus pyralis) (UniProt P08659); test: firefly luciferase enzyme inhibitors, primary screen, biochemical, luminescence, purified enzyme, 2006 set (AID 1141); conditions: SteadyGlo luminescence, 30 min, higher = more signal, called active from +8 up or from −8 down;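 also: cell-free assay with purified firefly luciferase at 100 ng per well in PBS; test concentration not given here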
Sequence of Luciferin 4-monooxygenase (Photinus pyralis) (P08659 whole entry, looked up): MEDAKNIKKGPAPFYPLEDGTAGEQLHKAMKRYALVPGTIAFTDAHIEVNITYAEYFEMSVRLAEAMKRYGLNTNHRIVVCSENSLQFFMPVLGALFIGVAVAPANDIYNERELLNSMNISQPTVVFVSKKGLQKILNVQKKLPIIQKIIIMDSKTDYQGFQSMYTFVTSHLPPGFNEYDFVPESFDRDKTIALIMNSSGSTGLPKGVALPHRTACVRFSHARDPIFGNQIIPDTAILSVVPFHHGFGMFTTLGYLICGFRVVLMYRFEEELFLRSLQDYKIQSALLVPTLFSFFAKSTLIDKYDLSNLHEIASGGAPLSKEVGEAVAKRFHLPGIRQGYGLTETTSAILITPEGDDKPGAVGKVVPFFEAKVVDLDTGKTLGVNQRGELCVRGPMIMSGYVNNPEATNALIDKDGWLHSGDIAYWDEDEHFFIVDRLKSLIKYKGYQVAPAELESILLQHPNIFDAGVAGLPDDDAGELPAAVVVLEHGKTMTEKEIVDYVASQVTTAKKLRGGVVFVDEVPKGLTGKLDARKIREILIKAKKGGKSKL

Sequence of Concanavalin-A (Canavalia ensiformis) (P02866 whole entry, looked up): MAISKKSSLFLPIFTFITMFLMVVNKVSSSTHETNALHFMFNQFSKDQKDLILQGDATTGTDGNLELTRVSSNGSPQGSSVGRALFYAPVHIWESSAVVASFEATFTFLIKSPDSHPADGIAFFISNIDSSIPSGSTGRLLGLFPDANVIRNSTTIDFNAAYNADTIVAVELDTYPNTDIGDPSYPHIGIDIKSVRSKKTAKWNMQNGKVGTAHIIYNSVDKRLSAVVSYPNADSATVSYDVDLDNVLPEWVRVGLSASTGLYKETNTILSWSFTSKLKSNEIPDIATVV
Sequence of Albumin (Bos taurus) (P02769 whole entry, looked up): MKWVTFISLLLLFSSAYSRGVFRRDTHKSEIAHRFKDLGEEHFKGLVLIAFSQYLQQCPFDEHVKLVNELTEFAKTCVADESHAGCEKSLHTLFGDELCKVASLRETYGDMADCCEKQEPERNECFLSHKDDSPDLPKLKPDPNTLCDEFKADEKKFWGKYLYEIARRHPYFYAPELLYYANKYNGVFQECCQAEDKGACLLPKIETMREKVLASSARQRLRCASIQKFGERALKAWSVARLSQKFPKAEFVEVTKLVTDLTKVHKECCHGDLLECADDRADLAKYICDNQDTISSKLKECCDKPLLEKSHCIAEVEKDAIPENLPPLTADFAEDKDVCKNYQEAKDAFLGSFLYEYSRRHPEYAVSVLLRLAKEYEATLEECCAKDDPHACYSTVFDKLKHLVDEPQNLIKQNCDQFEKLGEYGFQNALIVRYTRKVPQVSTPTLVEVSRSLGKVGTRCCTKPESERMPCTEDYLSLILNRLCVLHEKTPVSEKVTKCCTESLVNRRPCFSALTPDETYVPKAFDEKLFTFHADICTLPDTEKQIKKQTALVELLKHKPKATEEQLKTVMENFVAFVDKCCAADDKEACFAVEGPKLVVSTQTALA
Sequence of Fibroblast growth factor 2 (Homo sapiens) (P09038 whole entry, looked up): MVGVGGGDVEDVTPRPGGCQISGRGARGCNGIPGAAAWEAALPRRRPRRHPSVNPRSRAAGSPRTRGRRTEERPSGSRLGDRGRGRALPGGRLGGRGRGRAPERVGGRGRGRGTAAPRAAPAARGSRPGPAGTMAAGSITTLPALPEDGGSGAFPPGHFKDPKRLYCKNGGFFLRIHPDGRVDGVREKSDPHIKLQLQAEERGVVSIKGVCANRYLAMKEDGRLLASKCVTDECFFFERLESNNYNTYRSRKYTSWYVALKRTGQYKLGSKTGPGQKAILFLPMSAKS
Sequence of Focal adhesion kinase 1 (Homo sapiens) (Q05397 whole entry, looked up): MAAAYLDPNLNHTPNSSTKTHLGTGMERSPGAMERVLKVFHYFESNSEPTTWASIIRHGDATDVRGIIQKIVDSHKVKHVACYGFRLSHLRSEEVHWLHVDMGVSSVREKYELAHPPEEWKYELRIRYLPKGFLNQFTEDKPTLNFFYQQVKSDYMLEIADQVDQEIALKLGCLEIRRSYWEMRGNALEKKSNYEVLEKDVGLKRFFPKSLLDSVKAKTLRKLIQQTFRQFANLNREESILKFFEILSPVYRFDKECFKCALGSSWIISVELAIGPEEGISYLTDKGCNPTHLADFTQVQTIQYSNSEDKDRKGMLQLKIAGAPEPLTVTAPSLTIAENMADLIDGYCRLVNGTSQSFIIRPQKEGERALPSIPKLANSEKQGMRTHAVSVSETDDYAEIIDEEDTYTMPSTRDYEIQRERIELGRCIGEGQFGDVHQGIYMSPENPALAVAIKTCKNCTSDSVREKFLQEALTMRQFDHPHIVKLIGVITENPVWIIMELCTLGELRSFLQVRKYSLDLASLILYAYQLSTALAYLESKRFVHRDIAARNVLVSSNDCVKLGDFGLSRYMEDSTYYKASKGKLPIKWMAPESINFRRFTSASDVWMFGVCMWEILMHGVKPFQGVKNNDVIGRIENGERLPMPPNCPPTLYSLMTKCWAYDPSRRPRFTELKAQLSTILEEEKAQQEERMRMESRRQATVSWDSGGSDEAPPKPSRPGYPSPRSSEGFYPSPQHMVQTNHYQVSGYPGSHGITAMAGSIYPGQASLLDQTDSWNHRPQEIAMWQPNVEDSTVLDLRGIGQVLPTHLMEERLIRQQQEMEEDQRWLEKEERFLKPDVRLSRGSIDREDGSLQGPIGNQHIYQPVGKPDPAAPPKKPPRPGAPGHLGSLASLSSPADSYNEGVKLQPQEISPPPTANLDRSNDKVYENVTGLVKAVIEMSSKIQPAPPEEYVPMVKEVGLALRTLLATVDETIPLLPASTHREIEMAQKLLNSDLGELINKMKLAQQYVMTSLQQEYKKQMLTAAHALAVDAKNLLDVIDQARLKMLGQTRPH
Sequence of Follistatin (Homo sapiens) (P19883 whole entry, looked up): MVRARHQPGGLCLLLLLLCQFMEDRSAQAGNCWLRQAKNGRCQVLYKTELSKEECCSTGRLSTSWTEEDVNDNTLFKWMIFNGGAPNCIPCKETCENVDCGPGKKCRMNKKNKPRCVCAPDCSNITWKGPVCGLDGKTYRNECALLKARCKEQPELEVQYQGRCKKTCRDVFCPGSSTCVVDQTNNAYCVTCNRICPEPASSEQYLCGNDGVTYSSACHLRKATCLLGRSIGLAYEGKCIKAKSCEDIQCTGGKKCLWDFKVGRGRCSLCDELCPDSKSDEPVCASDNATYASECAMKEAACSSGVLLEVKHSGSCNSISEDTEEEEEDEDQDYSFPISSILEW

Structure (SMILES) | composite z-score (Albumin (Bos taurus)) | composite Z-score [1] | composite z-score [2] | composite z-score [3] | composite z-score [4] | composite z-score [5] | composite z-score [6] | composite z-score (Sam68 (KHDRBS1)) | composite z-score [7] | composite z-score [8] | composite z-score [9] | composite z-score [10] | composite z-score [11] | composite z-score [12] | composite z-score [13] | composite z-score [14] | z-score [15] | composite z-score (Lefty1) | composite z-score [16] | z-score [17]
COC(=O)[C@@]1(Cc2ccc(F)cc2)[C@H]2c3cc(C(=O)N4CCCC4)n(Cc4ccc(S(C)(=O)=O)cc4)c3C[C@H]2CN1C(=O)c1ccccc1 | 1.08 | 1 (inactive) | 0.827 | 0.365 | 0.718 | 3.34 | 1.21 | 0.995 | -0.26 | 1.05 | 1.9 | 1.24 | 0.566 | 0.773 | 0.751 | 0.264 | 0.427 | -0.0071 | 0.616 | 1.18 (inactive)
O=C1N[C@@H](Cc2ccccc2)C(=O)N2[C@@H]1C[C@@H](C(=O)O)[C@H]2c1cccc(OCCO)c1 | 0.0429 | 0.108 (inactive) | -0.0362 | -0.124 | 0.733 | 0.514 | 0.256 | 1.22 | 0.992 | 0.311 | 3.3 | 1.03 | 0.27 | 0.56 | 1.38 | 1.43 | 0.849 | 1.49 | 0.552 | -1.91 (inactive)
COc1ccc([Si](C)(C)[C@H]2[C@H](CC(=O)N3Cc4ccccc4C[C@H]3CO)O[C@@]3(C(=O)N(Cc4cccc(N5CCC5=O)c4)c4ccccc43)[C@@H]2C)cc1 | -0.606 | 0.923 (inactive) | -0.0003 | -0.14 | 0.584 | 1.4 | 0.0972 | 1.2 | 1.21 | 0.64 | 0.322 | 1.19 | 0.527 | 0.135 | 1.33 | 1.47 | 0.526 | 1.22 | 0.107 | -0.796 (inactive)
COCCOC(=O)N1C(=O)[C@@]2(c3cc(C#CCC(C(=O)OC)C(=O)OC)ccc31)[C@H](C(=O)Nc1nc3ccccc3s1)[C@H]1C(=O)O[C@H](c3ccccc3)[C@H](c3ccccc3)N1[C@@H]2c1ccccc1OCCO | 0.893 | 0.259 (inactive) | -0.0343 | -0.0956 | 0.559 | 1.9 | 0.581 | 1.29 | -0.0859 | 1.19 | 1.41 | 1.22 | 0.714 | 0.965 | 0.602 | 0.579 | -2.07 | 0.275 | 1.2 | -1.56 (inactive)
C=C(CCCC)C(=O)CC[C@@H](OC(=O)c1ccccc1-c1ccccc1C(=O)O)c1ccc(OCCO)cc1 | -0.873 | 0.0426 (inactive) | -0.185 | -0.125 | 0.437 | 0.121 | -0.102 | 0.684 | 0.876 | 0.829 | -0.54 | 0.0862 | -0.72 | -0.277 | 1.42 | 1.37 | 0.118 | 0.797 | 0.427 | -2.06 (inactive)
C=CCC(OC(C)=O)[C@@H]1[C@@H](N(Cc2ccc(-c3ccccc3)cc2)C(=O)c2ccc(-c3ccccc3)cc2)c2cc(OCCCO)ccc2N1C(=O)Cc1ccc2ccccc2c1 (stereo not given in full) | 0.108 | -0.316 (inactive) | -0.0057 | -0.213 | 0.002 | 0.522 | -0.0155 | 0.621 | 0.156 | -0.288 | 1.13 | -0.0959 | -0.0802 | 0.51 | 0.456 | -0.275 | 0.857 | 0.211 | 0.0685 | -0.785 (inactive)
